KB-V1 MDR tox – qHTS assay for MDR1-selective chemotherapeutics: Primary screen using the drug-selected MDR subline cells KB-V1; KB-V1 MDR cells viability, CellTiter-Glo, 72 h; Potency, µM (series often up to 46.1 µM), actives largely listed as cytotoxic; actives 3.4% (n = 400,000); AID 1347076, 2019; further: nearly all actives have a fitted effect of over 60% in size
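qHTS viability screen in drug-selected KB-V1 MDR cells: 72 h compound treatment at 37 degrees C, ATP luminescence end point.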
DT40 TDP1 CPT – qHTS for Inhibitors of human tyrosyl-DNA phosphodiesterase 1 (TDP1): qHTS in cells in presence of CPT; AID 686979, 2013; Potency, µM (titrated, usually from 46.2 µM), actives largely listed as inhibitors; chicken DT40 Tdp1-/-;hTDP1 cells + 20 nM CPT, ATP luminescence, 48 h; actives 12% (n = 420,000); further: nearly all actives have a fitted effect of over 55% in size
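Chicken DT40 Tdp1-/- cells stably complemented with human TDP1 were seeded at 400 cells/well in medium containing 20 nM camptothecin, exposed to pin-transferred compounds, and grown at 37 °C for at least 48 hr. Viability was read as ATP luminescence.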
DT40 TDP1 no CPT – qHTS for Inhibitors of human tyrosyl-DNA phosphodiesterase 1 (TDP1): qHTS in cells in absence of CPT | DT40 Tdp1-/- hTDP1 cells, no CPT, ATP luminescence, 48 h | Potency, µM (series often up to 46.2 µM), actives largely listed as inhibitors | actives 15% (n = 420,000); further: nearly all actives have a fitted effect of over 55% in size
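No-CPT arm: Tdp1-/-;hTDP1 DT40 cells (400/well) plus compounds, incubated ≥48 hr at 37 °C. Readout CellTiter-Glo luminescence.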
HT1080 IDH1KD tx – qHTS for induction of synthetic lethality in tumor cells producing 2HG: qHTS for the HT-1080-IDH1KD cell line; HT-1080 IDH1 knockdown viability, ATP luminescence, 48 h; Potency, µM (series often up to 46.1 µM), usual class: cytotoxic; actives 2% (n = 360,000); AID 686971, 2013
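IDH1KD HT-1080 cells, 750/well, RPMI + 5% FBS; compound pinned after 2 h settling; 48 h, 37 °C; CellTiter-Glo luminescence; % activity normalised to DMSO and no-cell wells; curves fitted, classed by r2 and efficacy.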
KB-3-1 tox – qHTS assay for MDR1-selective chemotherapeutics: Primary screen using the parental adenocarcinoma cell KB-3-1. KB-3-1 viability, CellTiter-Glo ATP luminescence, 72 h. Potency, µM (doses to about 46.1 µM), actives largely listed as cytotoxic. actives 1.4% (n = 400,000); further: nearly all actives have a fitted effect of over 60% in size
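72 h, 37 °C compound treatment of KB-3-1 parental cells; CellTiter-Glo added, 10 min, luminescence read. Data corrected against DMSO-only plates and normalized before curve fitting.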
HT1080-NT tox – qHTS for induction of synthetic lethality in tumor cells producing 2HG: qHTS for the HT-1080-NT fibrosarcoma cell line; Potency, µM (series often up to 46.1 µM), usual class: cytotoxic; HT-1080-NT fibrosarcoma viability, CellTiter-Glo ATP luminescence, 48 h; actives 1.6% (n = 360,000); AID 686970, 2013;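 further: NT is the 2HG producing partner of a matched IDH1 knockdown line; nearly all actives have a fitted effect of over 55% in size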
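Read-out is CellTiter-Glo luminescence after 10 minutes at room temperature, following 48 hours' compound treatment of HT-1080-NT cells (750 cells/well, RPMI, 5% FBS, 37 degrees C).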
A number is an active result; 0 = inactive; ? = inconclusive; - = no result given; [ ] = another dose, or the depositor's remark. Hits are enriched below; roughly 19% of the tested compounds scored in any of these assays. The call rests on the fitted dose curve; in most records, active means well fitted curve in the direction sought with a large enough effect; inconclusive means small, poorly fitted or top-dose-only effect, or another doubt; inactive means no such curve, though single readings can be large; an effect the other way counts as inactive or inconclusive.

SMILES	KB-V1 MDR tox	DT40 TDP1 CPT	DT40 TDP1 no CPT	HT1080 IDH1KD tx	KB-3-1 tox	HT1080-NT tox
COc1ccc(-c2ccc(CN3C(C(C)C)C(=O)N(Cc4cn(Cc5ccco5)nn4)CCS3(=O)=O)cc2)cn1 (stereo not given)	0	18.4µM	20.6µM	0	0	0
CCCCCOc1ccc(C(=O)OC(C)C(=O)NCc2ccco2)cc1 (stereo not given)	?	?	?	21µM	?	?
O=C(Cn1ncc2c1-c1ccccc1OC2)Nc1ccc(S(=O)(=O)N2CCCCC2)cc1	?	?	?	0	0	0
COc1cccc(NC(=O)C2(C)CCN2C(=O)CC2CCCC2)c1 (stereo not given)	16µM	?	?	0	0	0
COc1cc(/C=C/c2ccc(O)cc2)cc(OC)c1	0	?	?	0	0	0
O=C(NCC1Cc2cccc(-c3cnccn3)c2O1)c1ccc(F)c(Cl)c1 (stereo not given)	-	0	0	-	-	-
O=C1N[C@@H](Cc2ccccc2)C(=O)N2[C@@H]1C[C@]1(Br)c3ccccc3N(S(=O)(=O)c3ccccc3)[C@H]21	0	?	?	0	0	0
O=C(/C=C/c1ccccc1)Nc1ccc(N2CCCCC2)cc1	0	0	0	0	0	0
CCOC(=O)c1cc(-c2ccccc2)n(CCC(=O)N2CCN(c3ccc(OC)cc3)CC2)c1C	?	15µM	23µM	0	0	0
O=C(CCNS(=O)(=O)c1ccc2c(c1)CCN2C(=O)C1CC1)Nc1ccc(OC(F)(F)F)cc1	?	?	?	-	0	-
CCOCCCNC(=O)c1ccc2nc(-c3ccc(OC)c(OC)c3)c(-c3ccc(OC)c(OC)c3)nc2c1	0	?	?	0	0	0
O=C(Nc1ncc([N+](=O)[O-])s1)c1ccccc1Br	0	21µM	18µM	?	0	?
N#CCCn1c(=O)cnc2cnc(Oc3ccccc3)nc21	-	0	0	-	-	-
CCSc1oc(-c2ccc(F)cc2)nc1S(=O)(=O)c1ccc(C)cc1	-	0	16µM	-	-	-
CCOC(=O)C1=C(C)Nc2nnnn2C1c1ccc(OC)c(Br)c1 (stereo not given)	0	?	?	0	0	0
CCOc1ccc(C(CC(=O)O)NC(=O)C(Sc2ccccc2)c2ccccc2)cc1 (stereo not given)	0	0	0	0	0	0
Cc1ccc(S(=O)(=O)N(C)C)cc1NC(=O)c1cc(C(C)(C)C)nn1Cc1ccccc1	0	23µM	?	0	0	0
Fc1cccc(Cc2c(-c3ccco3)nc3c(Cl)cc(C(F)(F)F)cn23)c1	?	?	?	?	0	?
CCOC(=O)C[C@@H]1OC[C@H](C(C)C)N1S(=O)(=O)c1ccc(C)cc1	0	?	?	0	0	0
COc1ccc(-c2csc(NC(=S)NC(=O)c3ccc(S(=O)(=O)N(C)C)cc3)n2)cc1OC	0	?	?	?	0	?
CN(CC(=O)NCCc1ccccc1)S(=O)(=O)c1ccccc1	?	0	0	0	0	0
COc1ccc2cc(-c3cc(C(=O)O)c4ccccc4n3)ccc2c1	0	?	?	?	15µM	?
COc1c2c(c(C(=O)/C=C/C(C)=C/c3ccccc3)c3c1OCO3)CCN(C)C2	-	0[9.04 µM]	0[9.04 µM]	-	-	-
Cc1ccc(/C=N\Nc2nc3ccc(Cl)cc3[nH]2)o1	0	?	20.6µM	0	0	0
CCOC(=O)c1c(C)sc2c1N(C(=O)CN(CC)CC)c1ccccc1S2	0	?	21µM	0	0	0
SMILES	KB-V1 MDR tox	DT40 TDP1 CPT	DT40 TDP1 no CPT	HT1080 IDH1KD tx	KB-3-1 tox	HT1080-NT tox
N#Cc1ccc(Cl)cc1NC(=O)CSc1cccc[n+]1[O-]	0	?	23µM	0	0	0
COC(=O)c1ccc(NC(=O)c2c(NCc3cccc(F)c3)sc3c2CCCC3)cc1	0	21µM	16µM	-	0	-
CCCn1c(SCC(=O)Nc2cccnc2Cl)n[nH]c1=O	0	0	0	0	0	0
CC(=O)c1ccc(-c2nc3c4ccccc4ccn3c2C(C)=O)o1	7.3µM	0	0	0	?	0
O=C(O)CCC(=O)NNc1ccccc1[N+](=O)[O-]	?	0	0	0	0	0
CC(C)C[C@@H](COCc1ccc(F)cc1)N1CCN(C(=O)c2cccc(C(F)(F)F)c2)CCC1=O	?	?	?	0	0	0
C#CCN(C[C@@H]1[C@@H](OC(=O)Nc2cccs2)[C@@H](OC(=O)Nc2cccs2)Cn2c(=O)ccc(=O)n21)S(=O)(=O)c1ccc(C)cc1	0	2.9µM	3.3µM	16µM	?	18µM
O=S(=O)(c1ccc(Br)s1)N1CCN(CCOc2ccccc2)CC1	-	21µM	?	0	-	0
CCOC(=O)C(=CNc1ccc(NC2=NCC(C)(C)S2)cc1)C(=O)OCC	0	18µM	9.2µM	0	0	0
Cc1nnc(N/N=C/c2cccc(C(F)(F)F)c2)n1N	0	0	0	?	0	?
Cc1ccc(NC(=O)c2c(C)nc3sc(C(=O)Nc4ccc(F)cc4)c(N)c3c2-c2ccc(C)o2)c(C)c1	0	?	18.4µM	-	0	-
Cn1c(-c2ccc(-c3ccccc3)cc2)c[nH]c1=S	?	8.2µM	?	0	?	0
Cc1ccc(/C=N/NC(=O)c2ccccc2OCc2ccc(F)cc2)o1	?	5.8µM	2.91µM	0	0	0
O=C(NCC1CCCO1)c1ccc(S(=O)(=O)N2CCC(c3nc4ccc(Cl)cc4[nH]3)CC2)cc1 (stereo not given)	0	25.9µM	23.1µM	?	0	?
CCN(CC)CCn1c(SCC(=O)Nc2ccc3c(c2)CCC3)nc2ccccc2c1=O	?	?	2.3µM	?	0	?
C=CCOC1COC2C(OCC=C)COC12 (stereo not given)	0	0	0	0	0	0
O=C(NC12CC3CC(CC(C3)C1)C2)c1cncc(Br)c1	0	0	?	0	0	0
CCc1cc(C(c2ccc(OC)c(OC)c2)N2CCOCC2)c(NC(=O)c2ccccc2)s1 (stereo not given)	?	?	21µM	0	0	0

Bioassay records deposited in PubChem by National Center for Advancing Translational Sciences (NCATS).
